{"source": "the supplement of paper PMC7057948", "about": "“A genome-wide approach for identification and characterisation of metabolite-inducible systems” (Nature Communications, 2020);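 further: RFP excited at 585 nm with emission read at 620 nm, culture medium blanks subtracted from fluorescence and absorbance prior to normalisation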", "data": [{"system": "PhhR/P_H16_RS18365 L-phenylalanine biosensor (pEH137)", "test": "relative induction of RFP reporter vs primary effector (background-corrected); higher = stronger activation of the biosensor", "settings": "inducer concentration 5 mM; 6 h; Cupriavidus necator H16; minimal medium + 0.4% gluconate", "method": "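C. necator H16 strains, each carrying one of 21 transcription factor/inducible promoter–mRFP biosensor plasmids, were grown in minimal medium in 96-well plates (robotic platform). Each was exposed to 46 structurally or metabolically related compounds at 5 mM at 30 °C. OD-normalised RFP fluorescence was read 6 h later and expressed as relative induction (%) = 100 × (FL compound − FL uninduced)/(FL primary inducer − FL uninduced); mean of n=4.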", "units": {"relative induction of RFP reporter": "%"}, "values": [{"smiles": "O=CC(=O)O", "note": "[glyoxylate]", "relative induction of RFP reporter": 0.0787}, {"smiles": "CCC(=O)O", "note": "[propanoate]", "relative induction of RFP reporter": -0.418}, {"smiles": "O=C(O)/C=C/C(=O)O", "note": "[fumarate]", "relative induction of RFP reporter": 0.00492}, {"smiles": "O=C(O)C[C@H](O)C(=O)O", "note": "[L-malate]", "relative induction of RFP reporter": 0.413}, {"smiles": "O=C(O)/C=C\\C=C/C(=O)O", "note": "[cis,cis-muconate]", "relative induction of RFP reporter": -0.13}, {"smiles": "O=C(O)c1cccnc1", "note": "[nicotinate]", "relative induction of RFP reporter": -0.498}, {"smiles": "Oc1ccccc1O", "note": "[catechol]", "relative induction of RFP reporter": -0.0234}, {"smiles": "O=C(O)[C@@H](O)[C@@H](O)[C@H](O)[C@@H](O)C(=O)O", "note": "[glucarate]", "relative induction of RFP reporter": -0.08}, {"smiles": "O=C(O)c1ccc(O)cc1", "note": "[4-hydroxybenzoate]", "relative induction of RFP reporter": -0.483}, {"smiles": "O=C(O)C(O)c1ccccc1", "note": "(configuration not stated) [mandelic acid]", "relative induction of RFP reporter": -0.406}, {"smiles": "O=c1cc[nH]c(=O)[nH]1", "note": "[uracil]", "relative induction of RFP reporter": 0.347}, {"smiles": "O=C(O)C(O)C(=O)O", "note": "[tartronic acid]", "relative induction of RFP reporter": -0.338}]}]}
